The text below walks through data of PubChem BioAssay (NCATS).

“And” between values parts separate entries of the source, which are not always exact repeats. Identical values can stand only once. A number with no mark means an inactive call. Records with an inconclusive call do not appear. The source made the active and inactive calls. Unless noted, calls follow the shape of the dose curve; as a rule, active = well fitted curve in the direction sought with a large enough effect; inconclusive = small, poorly fitted or top-dose-only effect, or another doubt; inactive = no such curve, though single readings can be large; an effect the other way counts as inactive or inconclusive. A value given as a limit tells only on which side of the number the result lay.

The nature of test [1]: Cell Viability - Jurkat (AID 426;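 active = dose-dependent loss of cell ATP signal giving a full or clear fitted curve, ranked by lower potency value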;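 also: potency is read from the fitted curve at half-maximal effect; cells exposed to compound for 40 hours at 37 °C before ATP read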). Particulars: qHTS. Put shortly:
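Seed 5000 Jurkat E6-1 cells/well; add compound; incubate 40 hr at 37 °C; add CellTiter-Glo; wait 20 min at room temperature; read luminescence. Fit concentration-response with Hill equation for AC50.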
In general terms: Quantitative high-throughput screening tests each substance at several concentrations.

Test [2] is described as follows: Cellular Toxicity (caspase-3) SHSY5Y (AID 657). The note with it: SH-SY5Y caspase-3 activation; series mostly up to 91.7 µM. An outline of the steps: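 Luminescent caspase-3/7 readout (aminoluciferin release) in SH-SY5Y cells after 16 h compound exposure in complete medium. Activity scaled between DMSO basal and 10 uM staurosporine as 100%; concentration-response fitted to Hill equation for AC50.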

Test [3] in a line: Cellular Toxicity (caspase-3) BJ (AID 658).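 Also: 0% = DMSO basal and 100% = 10 µM staurosporine.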 The note with it: BJ fibroblasts, luminescence; Potency: caspase-3 activation; series mostly up to 91.7 µM. Put shortly:
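Luminescent aminoluciferin-substrate cleavage reports caspase 3/7 activity in normal human BJ fibroblasts after 16 hr compound exposure at 37 °C. Normalized to DMSO (basal) and 10 uM staurosporine (100%); AC50 from Hill fit of concentration-response.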

Test [4] in a line: Cellular Toxicity (caspase-3) H-4-II-E (AID 663).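 Also: cells exposed to compound for 16 hr before readout.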 Particulars: H-4-II-E rat hepatoma; Potency: caspase-3 activation; series mostly up to 92.2 µM. Put shortly:
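Luminescence from caspase-cleaved aminoluciferin substrate, read 20 min after reagent addition, reports caspase 3/7 activation in rat H-4-II-E cells after 16 hr compound exposure. Normalized to DMSO (basal) and 100 uM tamoxifen (100%); AC50 from Hill fits.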

In test [5] the target is Cytochrome P450 3A4 (Homo sapiens) (UniProt P08684). The test is described as follows: qHTS Assay for Inhibitors and Substrates of Cytochrome P450 3A4 (AID 884). Also: nearly all actives have a fitted effect of over 50% in size. Also: potency is read from the fitted curve at half-maximal effect. Particulars: recombinant CYP3A4, Luciferin-PPXE luminescence; series mostly up to 57.1 µM. An outline of the steps: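 20 nM human CYP3A4 with 25 uM Luciferin-PPXE (at KM) in 200 mM KPO4, preincubated 10 min with compound; NADPH regeneration started a 60 min RT reaction. Luciferin detected by luminescence, normalized to 57 uM ketoconazole as full inhibition.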

Test [6] addresses Peroxisome proliferator-activated receptor delta (Homo sapiens) (UniProt Q03181). Briefly: qHTS assay for small molecule antagonists of peroxisome proliferator-activated receptor delta signaling (AID 588535; active = well fitted inhibition curve with a large enough effect in the signal ratio, with a control signal flat, not every such curve was filed as active; the % refers to the signal ratio). The note with it: HEK293T PPARd-UAS-bla, beta-lactamase FRET ratio, 18 h; series mostly up to 76.7 µM. Put shortly:
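GeneBLAzer PPAR-delta-UAS-bla HEK293T cells in medium with 2% charcoal/dextran FBS were preincubated 5 hrs at 37 C, then given compounds, incubated 18 hrs at 37 C, and read by CCF4 beta-lactamase fluorescence; IC50 from Hill fits.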

In test [7] the target is Peroxisome proliferator-activated receptor gamma (Homo sapiens) (UniProt P37231). The test is described as follows: qHTS assay for small molecule agonists of peroxisome proliferator-activated receptor gamma signaling (AID 588536; active = well fitted curve in the direction sought with a large enough effect in the signal ratio, with a control signal flat, not every such curve was filed as active; the % refers to the signal ratio;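 also: 0% = DMSO basal wells and 100% = rosiglitazone at 2 µM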). Particulars: HEK293 PPARg-UAS-bla, beta-lactamase ratio, 16 h, percent of rosiglitazone response, DMSO as zero; series mostly up to 76.7 µM. An outline of the steps: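 PPAR-gamma-UAS-bla HEK293 cells in medium with 1% charcoal/dextran-treated FBS were exposed to compounds for 16 h at 37 C. Beta-lactamase activity was read with CCF4 substrate (405 nm excitation, 460/530 nm emission).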

Test [8] in a line: qHTS assay for small molecule agonists of the antioxidant response element (ARE) signaling pathway (AID 651741; active = well fitted activation curve with a large enough effect in the signal ratio; the % refers to the signal ratio; also: potency is read from the fitted curve at half-maximal effect; as to activation: % of control where 0% means no effect). The note with it: HepG2 ARE-bla reporter, beta-lactamase FRET ratio, 16 h; series mostly up to 96 µM. An outline of the steps:
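ARE-bla HepG2 cells (beta-lactamase reporter under ARE control) were plated at 2,000 cells/well, preincubated 5 h at 37 C/5% CO2, then treated with DMSO-dissolved compounds for 16 h at 37 C; LiveBLAzer B/G FRET substrate added, fluorescence read after 2 h at room temperature.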

Test [9] in a line: qHTS assay for small molecule activators of the p53 signaling pathway (AID 651743; active = well fitted activation curve with a large enough effect in the signal ratio, not every such curve was filed as active; the % refers to the signal ratio; also: % of control where 0% means no effect). Particulars: HCT-116 p53RE-bla, beta-lactamase FRET ratio, 16 h; activation: hits give high values. An outline of the steps:
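p53RE-bla HCT-116 cells with a stably integrated beta-lactamase reporter under p53 response elements were plated, rested 5 hours at 37 C/5% CO2, then exposed to compounds in DMSO for 16 hours at 37 C. LiveBLAzer B/G FRET substrate was read after 2 hours at room temperature.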

The nature of test [10]: qHTS assay for small molecule activators of the nuclear factor-kappa B (NF-kB) signaling pathway (AID 651749; active = well fitted activation curve with a large enough effect in the signal ratio; the % refers to the signal ratio; also: % of control where 0% means no effect). The note with it: NF-kB-bla ME-180 cells, beta-lactamase FRET ratio, 16 h; hits give high values. Put shortly: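 ME-180 cells stably carrying a beta-lactamase reporter under an NF-kB response element were exposed to compound or DMSO vehicle for 16 hr at 37C, 5% CO2. Pathway activation was read by FRET, since reporter expression disrupts FRET.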

Test [11] deals with Tumor necrosis factor (Homo sapiens) (UniProt P01375). The test is described as follows: qHTS assay to identify small molecules that stimulate Tumor Necrosis Factor-alpha (TNF-alpha) secretion (AID 651757; active = well fitted curve in the direction sought with a large enough effect in the signal ratio; the % refers to the signal ratio; also: 0% is about no effect). Particulars: Human cells, HTRF 665/615 ratio; series mostly up to 92.2 µM. An outline of the steps: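 Secreted TNF-alpha from compound-treated THP-1 cells (17 hrs, 37 C) was quantified with a homogeneous time-resolved fluorescence antibody assay.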

The target of test [12] is Nuclear receptor ROR-gamma (Homo sapiens) (UniProt P51449). Briefly: qHTS assay for small molecule antagonists of the retinoid-related orphan receptor gamma (ROR-gamma) signaling pathway (AID 651802).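 Also: CHO cells with doxycycline-induced ROR-gamma expression; % is scaled to controls: 0 for no effect and ±100 for the full control effect; nearly all actives have a fitted effect of over 60% in size.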 The note with it: ROR-gamma antagonist cell reporter assay; series mostly up to 92.2 µM. An outline of the steps:
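Antagonism is scored as a fall in luminescence from a RORE-luciferase reporter in CHO cells expressing ROR under a TET-inducible promoter, measured 16hr after doxycycline induction in the presence of compound.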

Test [13] is described as follows: qHTS assay for small molecule antagonists of the retinoid-related orphan receptor gamma (ROR-gamma) signaling pathway - cell viability counter screen (AID 720652; active = well fitted curve in the direction sought with a large enough effect in the repeat runs; an effect the other way counts as inactive or inconclusive;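 also: CHO reporter cells with doxycycline-induced ROR-gamma expression; compound exposure lasted 16 hr before ATP read; % is scaled to controls: 0 for no effect and ±100 for the full control effect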). The note with it: RORgamma reporter cell line viability counter screen; series mostly up to 92.2 µM. An outline of the steps:
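Cytotoxicity is quantified via intracellular ATP (CellTiter-Glo luminescence) in doxycycline-induced CHO ROR response element-luciferase reporter cells treated with compound for 16 hr at 37 C, 5% CO2.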

Test [14] is described as follows: qHTS assay for small molecule activators of the human pregnane X receptor (PXR) signaling pathway (AID 720659; call rule not given here; also: 0% is about no effect). The note with it: DPX-2 HepG2 CYP3A4-luciferase, 24 h; series mostly up to 92.3 µM.
Test [15] is described as follows: Cell Viability - NIH 3T3 (AID 541).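 Also: cells exposed to compound for 40 hours; plate controls were DMSO alone for no effect and tamoxifen positive control for full effect; nearly all actives have a fitted effect of over 25% in size.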 Particulars: NIH 3T3 cell viability, qHTS; activity change, negative = cytotoxicity: at 92.2 µM (top of the series). An outline of the steps: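 AC50 values reflect concentration-dependent loss of intracellular ATP in NIH 3T3 cells after 40 hr treatment in complete culture medium, quantified by luciferase-based luminescence.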

Test [16] is described as follows: Cellular Toxicity (caspase-3) Mesangial (AID 660).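 Also: combined caspase 3 and 7 activity read by Caspase-Glo luminescence; cells exposed to compound for 16 h before the caspase read.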 Particulars: mesangial cells, normalized: DMSO 0%, 100 µM tamoxifen 100%; series mostly up to 91.7 µM. Put shortly: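 Concentration-response qHTS: compound-induced rise in caspase 3/7 luminescence in human mesangial cells after 16 h, normalized to DMSO and 100 uM tamoxifen controls.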
Test [17] has as its target Estrogen receptor (Homo sapiens) (UniProt P03372). Briefly: qHTS assay for small molecule antagonists of estrogen receptor alpha signaling (AID 588513; active = well fitted curve in the direction sought with a large enough effect in the signal ratio, with a control signal flat, not every such curve was filed as active; the % refers to the signal ratio; also: % is scaled to controls: 0 for no effect and ±100 for the full control effect). The note with it: ER-alpha-UAS-bla HEK293, beta-lactamase ratio, antagonist mode; series mostly up to 76.9 µM. Put shortly:
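Beta-lactamase reporter, antagonist mode, HEK 293 GripTite cells; 0.5nM E2 stimulus, 18 h, 37 C; CCF4 dye 2 h RT; fluorescence. IC50 and efficacy from Hill fits, normalized to E2 and DMSO.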

Test [18] has the same target. Briefly: qHTS assay for small molecule agonists of estrogen receptor alpha signaling (AID 588514; calls by dose curve;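 also: 0% = vehicle only and 100% = reference agonist; nearly all actives have a fitted effect of over 70% in size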). Particulars: ER-alpha-UAS-bla HEK293, beta-lactamase ratio, 18 h; series mostly up to 76.8 µM. Put shortly:
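Reporter-gene assay. […] controls beta-lactamase in HEK 293 GripTite cells; after 18 hrs with compound, CCF4 substrate is added for 2 hrs and fluorescence is read.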

For test [19], the target named is Vitamin D3 receptor (Homo sapiens) (UniProt P11473). Briefly: qHTS assay for small molecule antagonists of vitamin D receptor signaling (AID 588541; calls by dose curve;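 also: receptor activated by calcitriol during compound treatment; % is scaled to controls: 0 for no effect and ±100 for the full control effect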). Particulars: HEK293T VDR-UAS-bla, beta-lactamase ratio, antagonist mode; series mostly up to 76.7 µM. Put shortly: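 VDR-UAS-bla HEK293T cells (2000/well, 2% charcoal-stripped FBS) were treated with titrated compounds plus 1-alpha,25-dihydroxyvitamin D3 (50 nM or 3 nM final) for 16 h at 37 C. CCF4 beta-lactamase fluorescence was read; Hill fits gave IC50.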

For test [20] the target is unchanged. The test is described as follows: qHTS assay for small molecule agonists of vitamin D receptor signaling (AID 588543; calls by dose curve;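 also: 0% = DMSO basal and 100% = reference agonist control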). Particulars: HEK293T VDR-UAS-bla, beta-lactamase ratio, 16 h; series mostly up to 76.8 µM. An outline of the steps:
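β-lactamase reporter, VDR-UAS-bla HEK293T, agonist mode. Cells plated 5 h at 37 °C, compound titration 16 h at 37 °C, CCF4 dye 2 h RT, ratio 460/530 nm. Hill fit → EC50, efficacy vs 50 nM 1α,25-(OH)2D3.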

Sequence of Vitamin D3 receptor (Homo sapiens) (P11473 whole entry, looked up): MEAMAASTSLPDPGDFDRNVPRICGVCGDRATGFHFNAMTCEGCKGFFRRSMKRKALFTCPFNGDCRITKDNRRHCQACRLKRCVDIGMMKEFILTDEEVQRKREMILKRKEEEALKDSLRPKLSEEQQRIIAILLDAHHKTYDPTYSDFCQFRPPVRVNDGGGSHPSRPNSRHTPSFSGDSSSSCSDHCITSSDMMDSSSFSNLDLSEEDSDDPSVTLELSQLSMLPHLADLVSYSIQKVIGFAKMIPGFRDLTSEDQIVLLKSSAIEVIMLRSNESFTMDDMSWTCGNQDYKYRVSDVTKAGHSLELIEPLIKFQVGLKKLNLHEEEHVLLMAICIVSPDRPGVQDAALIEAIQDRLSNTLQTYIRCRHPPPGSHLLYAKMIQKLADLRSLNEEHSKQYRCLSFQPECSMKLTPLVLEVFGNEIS
Sequence of Peroxisome proliferator-activated receptor delta (Homo sapiens) (Q03181 whole entry, looked up): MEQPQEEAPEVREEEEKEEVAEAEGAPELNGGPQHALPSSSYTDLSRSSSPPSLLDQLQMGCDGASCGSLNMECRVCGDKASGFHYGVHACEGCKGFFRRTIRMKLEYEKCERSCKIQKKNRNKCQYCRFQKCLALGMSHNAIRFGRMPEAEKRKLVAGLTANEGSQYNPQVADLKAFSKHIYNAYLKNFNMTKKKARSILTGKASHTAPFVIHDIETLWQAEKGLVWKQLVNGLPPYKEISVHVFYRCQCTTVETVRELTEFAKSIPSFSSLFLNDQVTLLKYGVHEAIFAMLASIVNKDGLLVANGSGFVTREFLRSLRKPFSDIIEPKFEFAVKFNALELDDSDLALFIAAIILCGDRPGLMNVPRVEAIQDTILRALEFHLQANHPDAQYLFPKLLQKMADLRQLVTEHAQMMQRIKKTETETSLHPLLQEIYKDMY
Sequence of Peroxisome proliferator-activated receptor gamma (Homo sapiens) (P37231 whole entry, looked up): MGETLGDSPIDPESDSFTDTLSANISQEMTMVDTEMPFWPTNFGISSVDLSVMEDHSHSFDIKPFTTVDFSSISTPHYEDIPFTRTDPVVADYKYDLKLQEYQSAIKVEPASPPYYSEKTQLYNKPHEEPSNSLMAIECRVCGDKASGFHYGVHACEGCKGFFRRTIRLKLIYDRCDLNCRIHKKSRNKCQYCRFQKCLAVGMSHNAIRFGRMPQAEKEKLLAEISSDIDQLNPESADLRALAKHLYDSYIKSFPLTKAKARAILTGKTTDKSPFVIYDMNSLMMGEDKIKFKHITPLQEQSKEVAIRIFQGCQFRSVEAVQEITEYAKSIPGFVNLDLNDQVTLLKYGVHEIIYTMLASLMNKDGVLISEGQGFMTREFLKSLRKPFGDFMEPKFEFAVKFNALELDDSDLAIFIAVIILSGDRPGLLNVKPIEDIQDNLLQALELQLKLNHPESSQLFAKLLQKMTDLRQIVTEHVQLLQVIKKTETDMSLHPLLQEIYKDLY
Sequence of Tumor necrosis factor (Homo sapiens) (P01375 whole entry, looked up): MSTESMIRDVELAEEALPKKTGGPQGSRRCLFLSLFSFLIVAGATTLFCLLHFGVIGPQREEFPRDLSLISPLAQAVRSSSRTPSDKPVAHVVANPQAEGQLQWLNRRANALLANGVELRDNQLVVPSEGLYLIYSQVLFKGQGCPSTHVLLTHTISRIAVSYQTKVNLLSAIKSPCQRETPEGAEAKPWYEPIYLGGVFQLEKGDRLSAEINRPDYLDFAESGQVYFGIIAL
Sequence of Nuclear receptor ROR-gamma (Homo sapiens) (P51449 whole entry, looked up): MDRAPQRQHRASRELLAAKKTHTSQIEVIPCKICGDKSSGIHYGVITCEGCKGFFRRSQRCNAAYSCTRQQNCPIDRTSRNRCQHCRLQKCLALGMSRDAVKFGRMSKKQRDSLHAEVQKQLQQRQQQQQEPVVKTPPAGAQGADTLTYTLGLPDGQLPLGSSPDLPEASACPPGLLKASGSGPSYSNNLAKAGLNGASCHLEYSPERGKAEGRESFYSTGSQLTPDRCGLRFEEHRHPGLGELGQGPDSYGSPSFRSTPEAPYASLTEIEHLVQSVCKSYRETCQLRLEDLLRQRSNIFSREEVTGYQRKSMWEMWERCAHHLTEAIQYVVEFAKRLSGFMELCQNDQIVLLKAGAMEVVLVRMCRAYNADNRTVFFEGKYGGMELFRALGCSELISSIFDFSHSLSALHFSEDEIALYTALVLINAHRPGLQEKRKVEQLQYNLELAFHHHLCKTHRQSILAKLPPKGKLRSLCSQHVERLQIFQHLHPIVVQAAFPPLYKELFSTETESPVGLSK
Sequence of Cytochrome P450 3A4 (Homo sapiens) (P08684 whole entry, looked up): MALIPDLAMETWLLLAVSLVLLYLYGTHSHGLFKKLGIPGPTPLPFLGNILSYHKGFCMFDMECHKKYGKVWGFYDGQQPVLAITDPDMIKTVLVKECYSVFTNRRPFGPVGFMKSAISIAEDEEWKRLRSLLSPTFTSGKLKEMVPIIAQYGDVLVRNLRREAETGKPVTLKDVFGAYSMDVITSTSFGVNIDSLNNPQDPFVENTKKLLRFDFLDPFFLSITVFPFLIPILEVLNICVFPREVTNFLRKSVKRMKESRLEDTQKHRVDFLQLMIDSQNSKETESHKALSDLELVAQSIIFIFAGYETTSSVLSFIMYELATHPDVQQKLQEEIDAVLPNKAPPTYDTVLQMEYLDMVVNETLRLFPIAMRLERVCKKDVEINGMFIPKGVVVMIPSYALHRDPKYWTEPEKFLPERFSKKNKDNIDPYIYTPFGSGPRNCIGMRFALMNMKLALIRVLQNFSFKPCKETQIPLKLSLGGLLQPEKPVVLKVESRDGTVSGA
Sequence of Estrogen receptor (Homo sapiens) (P03372 whole entry, looked up): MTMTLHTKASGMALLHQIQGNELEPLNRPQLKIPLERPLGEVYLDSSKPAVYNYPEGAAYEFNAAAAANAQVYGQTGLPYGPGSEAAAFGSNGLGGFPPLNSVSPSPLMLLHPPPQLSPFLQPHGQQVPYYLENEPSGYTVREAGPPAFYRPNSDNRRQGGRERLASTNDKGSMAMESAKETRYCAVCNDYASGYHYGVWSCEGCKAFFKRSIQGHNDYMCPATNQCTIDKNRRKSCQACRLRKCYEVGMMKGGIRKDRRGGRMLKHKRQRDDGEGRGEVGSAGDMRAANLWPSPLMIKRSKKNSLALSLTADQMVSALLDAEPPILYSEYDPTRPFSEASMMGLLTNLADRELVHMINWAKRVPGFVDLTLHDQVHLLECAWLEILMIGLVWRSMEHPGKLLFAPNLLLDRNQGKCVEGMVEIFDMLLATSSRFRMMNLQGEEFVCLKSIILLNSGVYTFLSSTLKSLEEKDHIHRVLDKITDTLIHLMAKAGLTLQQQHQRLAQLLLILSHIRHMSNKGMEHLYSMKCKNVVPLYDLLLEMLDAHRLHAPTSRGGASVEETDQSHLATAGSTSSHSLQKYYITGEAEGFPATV

Consider `CCCC(=O)OC(=O)CCC`, for which the Potency in [1] is more than 92 µM. Moreover, the Potency result in test [2], in test [3], in test [4], in test [5], in test [8] and in test [11] was “inactive” in each case. Besides, the Potency entry in test [12] and in test [13] was “inactive” throughout. In addition, the outcome in [6], in [7] and in test [14] was inactive. Moreover, the activation was 0.746% and 0.239% in [9]; 0.205% and -0.934% in test [10].

`C1CCCNCC1`: the Potency in test [1] is more than 92 µM. For the same compound, the activity change, negative = cytotoxicity in test [15] is -12.5%. Besides, the Potency entry in test [2], in test [3], in test [5], in [18], in [8] and in test [11] was “inactive” in each case. The Potency entry in [12] and in test [13] was “inactive” each time. Besides, the compound was called inactive in test [16], in test [17], in [6], in test [7] and in test [14].

Take `COc1cc(-c2ccc(N=C=O)c(OC)c2)ccc1N=C=O`: the Potency in test [1] was more than 92 µM; in [5] it was 12.6 µM (active); in test [8], 2.37 µM (active). Also, the Potency result in [2], in test [3], in test [4], in test [19], in test [20] and in test [13] was “inactive” each time. In addition, the compound was called inactive in [16] and in test [14].

For `CC(=O)Nc1cccc(C)c1`, the Potency in test [1] was more than 92 µM. For the same compound, the activity change, negative = cytotoxicity in test [15] is -12.7%. Besides, the Potency entry in test [3], in test [4], in test [5], in test [18], in test [19] and in test [8] was “inactive” in each case. The Potency result in [11], in [12] and in test [13] was “inactive” each time. Besides, the result in test [17], in test [6], in test [7] and in test [14] was inactive. Moreover, the activation in [9] is 0.223%; in test [10], -1.12%.

As for `Cc1cccnc1`, the Potency in [1] is more than 92 µM. Also, in test [15], the activity change, negative = cytotoxicity is -24.9%. Besides, the Potency entry in test [2], in test [3], in test [4], in test [5], in [19] and in [20] was “inactive” in each case. The Potency result in test [8], in [11], in test [12] and in test [13] was “inactive” throughout. In addition, the result in test [7] and in test [14] was inactive. Further, the activation in [10] is -0.701%.
